# Laboratory results published in PubChem BioAssay.
# Where “and” joins values, the source holds several entries; their conditions need not be identical. Equal values may be shown once. For some of these results: Measured potencies and affinities stand elsewhere. Calls of active or inactive are those of the source. Unless noted, how the calls were made is not given here.
# Columns and labels:
# [1] = system: Aerobactin synthetase IucA (Klebsiella pneumoniae, hypervirulent); assay: biochemical IucA inhibition screen of LOPAC library by absorbance (AID 1346212); details: IucA enzyme assay, absorbance (OD) readout; stronger effect = lower value;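 tested at 8 µM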;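 further: 100% = no compound wells and 0% = no enzyme wells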
# [2] = blockers of polyQ-driven CASP3 activation – cell-based (AID 1583); details: polyglutamine-induced caspase-3 activation, cell assay; stronger effect = higher value;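 tested at 10 µM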
# [3] = yeast 75Q aggregation reduction – 75Q-TubU reporter (AID 1593); details: Yeast 75Q polyglutamine aggregation reporter
# [4] = restoration of touch response, mutant HTT neurons – whole organism, C. elegans mechanosensory neurons, N-terminal huntingtin (AID 1599); details: C. elegans polyQ-huntingtin mechanosensory neurons, stronger effect = higher value
# [5] = blockers of cytochrome c efflux from mitochondria – biochemical, purified mitochondria (AID 1603); details: stronger effect = lower value;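 further: mouse liver mitochondria challenged with calcium chloride; signal normalized to the plate average as 100%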
# [6] = polyglutamine aggregate formation blockers (AID 1604); details: polyglutamine-induced protein aggregation inhibition assay; stronger effect = higher value; tested at 2.5 µM
# [7] = glutamate transport activators, MN-1 cells, MN-1 cell line (AID 1612); details: MN-1 motor neuron cells, stronger effect = higher value;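 further: tested at 1 µM final; 0% = mean of DMSO vehicle wells on each plate; positive means more glutamate uptake than control and negative means less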
# [8] = GFP-Q80 aggregate reduction, neuronal-like cells, cell-based, NGF-treated PC12, GFPQ80 (AID 1614); details: PC12 NGF-treated GFP-polyQ80 inclusion reduction;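 further: lower means fewer inclusions and 0 means no inclusions at all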
# [9] = 75Q-TubH aggregate inhibition, S. cerevisiae, yeast (AID 1616); details: S. cerevisiae 75Q-TubH polyglutamine aggregation suppression; stronger effect = higher value
# [10] = P. berghei load reduction in hepatocytes – cell-based, HepG2, luciferase luminescence, HepG2 viability, primary screen (AID 624349; in the data active means parasite load remaining mostly below about 12%, no sharp cut-off; inactive means mostly above about 10%;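 further: 100% = mean of DMSO negative control wells on the same plate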); details: P. berghei liver stage in HepG2, luciferase luminescence, concentration not given here; parasite load remaining: stronger effect = lower value; viability: measured here: HepG2 viability without parasites
# [11] = system: Aerobactin synthetase IucA (Klebsiella pneumoniae hvKP1); assay: IucA enzyme inhibition, primary screen, biochemical, Spectrum library (AID 1346200); details: malachite green pyrophosphate, A620, at 8 µM, stronger effect = lower value;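 further: 100% = wells without compound and 0% = wells lacking enzyme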
# [12] = target: Mitogen-activated protein kinase 7 (Homo sapiens) (UniProt Q13164); assay: Gal4-ERK5 driven luciferase induction – cell-based, HTS, primary screen (AID 1508626;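 active means luciferase signal above three times the same-plate solvent-only control wells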;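 further: luciferase driven by Gal4-ERK5 fusion binding five Gal4 sites before minimal TATA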); details: HeLa Gal4-ERK5 transactivation, 18 h, at 5 µM, stronger effect = higher value
# Mitogen-activated protein kinase 7 (Homo sapiens), sequence (Q13164 whole entry, looked up, the tested form may be a part): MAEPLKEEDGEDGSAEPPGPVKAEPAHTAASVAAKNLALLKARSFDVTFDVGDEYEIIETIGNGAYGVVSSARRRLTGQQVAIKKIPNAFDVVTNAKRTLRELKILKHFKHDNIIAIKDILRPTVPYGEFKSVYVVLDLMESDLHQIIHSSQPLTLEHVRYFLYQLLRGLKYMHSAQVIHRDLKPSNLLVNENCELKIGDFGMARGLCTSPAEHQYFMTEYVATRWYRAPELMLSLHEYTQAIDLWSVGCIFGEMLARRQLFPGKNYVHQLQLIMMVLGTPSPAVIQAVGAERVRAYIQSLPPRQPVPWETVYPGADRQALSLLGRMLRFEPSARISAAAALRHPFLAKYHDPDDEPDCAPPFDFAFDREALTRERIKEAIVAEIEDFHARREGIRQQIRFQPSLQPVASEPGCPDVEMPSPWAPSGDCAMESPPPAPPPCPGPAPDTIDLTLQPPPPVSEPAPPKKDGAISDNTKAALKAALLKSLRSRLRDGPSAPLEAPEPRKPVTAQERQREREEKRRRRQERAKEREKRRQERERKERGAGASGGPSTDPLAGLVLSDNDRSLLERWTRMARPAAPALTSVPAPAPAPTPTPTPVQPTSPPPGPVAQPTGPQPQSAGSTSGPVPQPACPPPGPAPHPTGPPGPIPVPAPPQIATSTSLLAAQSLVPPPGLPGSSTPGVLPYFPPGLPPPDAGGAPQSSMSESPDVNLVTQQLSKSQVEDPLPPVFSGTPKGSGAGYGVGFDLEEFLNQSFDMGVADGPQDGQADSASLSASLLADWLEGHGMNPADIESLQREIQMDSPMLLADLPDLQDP
# [13] = chitosan synthesis blockers in C. neoformans – flow cytometry, Cibacron Brilliant Red staining (AID 1347148); details: Cryptococcus neoformans chitosan, stronger effect = lower value; at 10 µM unless noted;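 further: compound exposure lasted three days at 37 degrees C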
# [14] = viability loss with induced miR-34 in A549 – imaging, A549 dox-inducible miR-34, nuclei and caspase counts, primary screen (AID 1347080;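 active means compounds whose cell count with miR-34 switched on is under 0.7 times the count with it off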); details: A549 miR-34 inducible, Hoechst nuclei count, 48 h
smiles,measurement,setting,value
CN(C(=O)CCCOc1ccc2[nH]c(=O)ccc2c1)C1CCCCC1,remaining activity,[1],124% (inactive)
COc1ccc2c(c1OC)C(=O)O[C@H]2[C@H]1c2cc3c(cc2CCN1C)OCO3,inhibition,[2],-1.71%
same,score,[3],1.46
same,rescue above control,[4],-6.7
same,cytochrome c release ratio,[5],1.06
same,inhibition of aggregation,[6],71.9%
same,glutamate uptake change,[7],13.5%
same,inclusion score,[8],2
same,aggregation suppression score,[9],1.24
same,parasite load remaining,[10],124% (inactive)
same,viability,[10],70.9%
same,activity remaining,[11],127% (inactive)
same,luciferase signal,[12],76 AU (inactive)
c1cc2c(cc1[C@H]1OC[C@H]3[C@@H]1CO[C@H]3c1ccc3c(c1)OCO3)OCO2,activity remaining,[11],120% (inactive)
same,luciferase signal,[12],52 AU (inactive)
CCCCCCCCCCCCCCCCCCOC[C@H](COP(=O)([O-])OCC[N+](C)(C)C)OC,remaining activity,[1],119% (inactive)
Oc1cc2c(cc1O)CN(C(=S)NCCc1ccc(Cl)cc1)CCC2,remaining activity,[1],97.8% (inactive)
CC1(C)N([O-])[N+](=O)C1(C)Br (centres undefined),activity remaining,[11],96.6% (inactive)
same,luciferase signal,[12],44 AU (inactive)
CCC(C)C(=O)O[C@H]1[C@H](O)C2C(CN3CC(C)CCC3[C@@]2(C)O)C2C[C@]34O[C@]5(O)C(OC(=O)C(C)(O)C(C)O)CC[C@@]3(C)C5C(OC(C)=O)[C@@H](OC(C)=O)C4[C@@]21O (some centres undefined),inhibition,[2],19.1%
same,score,[3],1.45
same,rescue above control,[4],-3.98
same,cytochrome c release ratio,[5],1
same,inhibition of aggregation,[6],1.96%
same,glutamate uptake change,[7],2.79%
same,inclusion score,[8],2
same,aggregation suppression score,[9],1.75
same,parasite load remaining,[10],75% (inactive)
same,viability,[10],68.5%
same,activity remaining,[11],107% (inactive)
O=c1ccc2c(O)c3ccoc3cc2o1,activity remaining,[11],96.6% (inactive)
same,luciferase signal,[12],32 AU (inactive)
O=C1NC(c2cccc([N+](=O)[O-])c2)=CCN1c1ccccc1O,remaining activity,[1],105% (inactive)
O=S(=O)(c1cccc2c(Cl)cccc12)N1CCCNCC1,remaining activity,[1],110% (inactive)
CO[C@H]1[C@H](O)[C@H](O[C@H]2CC[C@]3(C)C4CC[C@]5(C)C(C6=CC(=O)OC6)CC[C@]5(O)C4CC[C@@H]3C2)O[C@@H](C)[C@@H]1O (some centres undefined),score,[3],1.23
same,rescue above control,[4],-1.89
same,cytochrome c release ratio,[5],0.83
same,inhibition of aggregation,[6],94.4%
same,glutamate uptake change,[7],-17.6%
same,inclusion score,[8],2
same,aggregation suppression score,[9],1.46
same,activity remaining,[11],93.6% (inactive)
C=C[C@@H]1C2=CCOC(=O)C2=CO[C@H]1O[C@@H]1O[C@H](CO)[C@@H](O)[C@H](O)[C@H]1O,activity remaining,[11],126% (inactive)
same,luciferase signal,[12],64 AU (inactive)
N[C@@H](Cc1ccc(F)cc1)C(=O)O,remaining activity,[1],95% (inactive)
C[C@@H]1CC[C@@]2(NC1)O[C@H]1C[C@H]3C4CC=C5C[C@@H](O)CC[C@]5(C)C4CC[C@]3(C)C1[C@@H]2C (some centres undefined),parasite load remaining,[10],57% (inactive)
same,viability,[10],93.1%
same,activity remaining,[11],118% (inactive)
C/C=C(\C)C(=O)O[C@H]1C[C@@H](OC(C)=O)[C@@]2(C(=O)OC)CO[C@@H]3C2[C@]12CO[C@](O)(C(=O)OC)[C@H]2[C@](C)(C12O[C@@]1(C)[C@H]1C[C@@H]2OC2OC=C[C@@]21O)[C@@H]3O (some centres undefined),inhibition,[2],0.47%
same,score,[3],1.31
same,rescue above control,[4],3.11
same,cytochrome c release ratio,[5],1.46
same,inhibition of aggregation,[6],72.4%
same,glutamate uptake change,[7],12.4%
same,inclusion score,[8],2
same,aggregation suppression score,[9],1
same,parasite load remaining,[10],62.6% (inactive)
same,viability,[10],97.8%
same,activity remaining,[11],89% (inactive)
CC(=O)C1=C(O)C2C3c4c[nH]c5cccc(c45)CC3C(C)(C)N2C1=O (centres undefined),inhibition,[2],-21.2%
same,score,[3],-0.21
same,rescue above control,[4],9.72
same,cytochrome c release ratio,[5],1.1
same,inhibition of aggregation,[6],-15.2%
same,glutamate uptake change,[7],28.8%
same,aggregation suppression score,[9],0.0191
same,activity remaining,[11],102% (inactive)
same,fold fluorescence,[13],4.14 [at 148.6 µM] (inactive)
N[C@@H](CC(=O)O)C(=O)O,remaining activity,[1],111% (inactive)
O=C(NC(=O)c1ccccc1Cl)Nc1ccc(OC(F)(F)F)cc1,activity remaining,[11],118% (inactive)
same,luciferase signal,[12],68 AU (inactive)
CNC(C)[C@@H]1CC[C@@H](N)[C@@H](OC2[C@@H](N)C[C@@H](N)[C@H](OC3OC[C@](C)(O)[C@H](NC)[C@H]3O)[C@H]2O)O1 (some centres undefined),parasite load remaining,[10],99.6% (inactive) and 66.4% (inactive)
same,viability,[10],74.9% and 95.7%
same,activity remaining,[11],116% (inactive)
same,fold change,[14]; stronger effect = lower value,0.833 (inactive)
same,fold change,[14]; measured here: relative caspase fold change +Dox/-Dox,0.842
same,cell count,"[14]; measured here: total cells with miR-34 induction, stronger effect = lower value",10800
same,cell count,[14]; measured here: total cells without miR-34 induction,13000
COc1ccc2c(c1OC)C(=O)O[C@@H]2[C@@H]1c2cc3c(cc2CCN1C)OCO3,parasite load remaining,[10],190% (inactive)
same,viability,[10],68.5%
same,activity remaining,[11],113% (inactive)
CC1(C)C2C[C@@H](O)[C@]3(C)C(CC[C@@]4(C)[C@H](c5ccoc5)OC(=O)[C@H]5O[C@]543)[C@@]2(C)[C@@H](O)C[C@H]1O (some centres undefined),activity remaining,[11],124% (inactive)
same,luciferase signal,[12],32 AU (inactive)
C[C@H]1O[C@@H](n2cc(F)c(=O)[nH]c2=O)[C@H](O)[C@@H]1O,remaining activity,[1],98.9% (inactive)
C[C@]12CCC3C(CC[C@H]4CC(=O)CC[C@]34C)C1CCC2=O (some centres undefined),parasite load remaining,[10],63.7% (inactive)
same,viability,[10],96.1%
same,activity remaining,[11],94.5% (inactive)
C[C@@H]1C(=O)OC2[C@H](O)C34[C@@H]5OC(=O)[C@@]3(O[C@@H]3OC(=O)[C@H](O)[C@@]34[C@H](C(C)(C)C)[C@H]5O)[C@]21O (some centres undefined),parasite load remaining,[10],84.4% (inactive)
same,viability,[10],70.9%
same,activity remaining,[11],116% (inactive)
COc1cc(NS(C)(=O)=O)ccc1Nc1c2ccccc2nc2ccccc12,remaining activity,[1],108% (inactive)
Nc1cc(=O)[nH]c(N)n1,remaining activity,[1],126% (inactive)
CC(=O)c1ccc(S(=O)(=O)NC(=O)NC2CCCCC2)cc1,remaining activity,[1],127% (inactive)
CN(CCOc1ccc(C[C@H](Nc2ccccc2C(=O)c2ccccc2)C(=O)O)cc1)c1ccccn1,remaining activity,[1],117% (inactive)
